Results: PMC5540273 (PLoS ONE, 2017)

System: PRKCH
Conditions: concentration: 1 μM, replicates: in singlicate; n = 1
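Also: KINOMEscan kinase panel screen.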

Structure (SMILES) | %Inh
COc1ccc(-n2cnc3c(N)ncnc32)cc1 [SKF-97236] | 23%
FC(F)(F)c1ccc(-c2ncn(CCCN3CCOCC3)c2-c2ccncc2)cc1 [SB-217780] | 0%
CCc1nc(-c2cccc(C)c2)c(-c2ccncc2)s1 | 0%
COC(=O)c1c(-c2ccccc2)c2cc(Br)ccc2c(=O)n1Cc1ccc(NC(=O)CCC(=O)O)cc1 | 7%
Cc1ccc(-c2ccc3c(ccc4sc5c(c43)NC[C@@H](C)N=C5N(C)C)n2)cn1 | 0%
Cc1nnc(-c2ccc(C)c(-c3ccc(C(=O)O)cc3)c2)o1 [GW608005] | 0%
CCCNC(=O)Nc1ccc(Oc2ncnc3ccn(C)c23)cc1 | 13%
Nc1n[nH]c2nnc(-c3ccccc3)c(-c3ccccc3)c12 [GW554060] | 14%
COC(=O)c1c(-c2ccccc2)c2cc(Br)ccc2c(=O)n1Cc1ccc(S(C)(=O)=O)cc1 | 4%
O=c1cc(N2CCOCC2)nc2n(Cc3ccc(F)c(Cl)c3)ccn12 [GSK2297099] | 12%
COc1cc(Nc2nccc(N3CCC(NC(=O)C4COc5ccccc5O4)C3)n2)cc(OC)c1OC (stereo not drawn) [GSK1379761] | 4%
CCCC(=O)Nc1n[nH]c2ncc(-c3cccc4ccccc34)cc12 [SB-642057] | 16%
CCn1c(-c2nonc2N)nc2ccccc21 [SB-693162/GW549034] | 17%
O=C(Nc1n[nH]c2nc(-c3ccccc3)c(Br)cc12)C1CC1 [SB-708998] | 15%
Cn1c(=O)c(F)c(Nc2ccc(I)cc2F)c2c(=O)n(OC[C@H](O)CO)cnc21 | 0%
COc1cc2nccc(Nc3ccc(OCc4ccc(NC(C)=O)cc4)cc3)c2cc1OC.Cl [GW440135] | 14%
Cl.c1ccc(Cn2cnc3cc(Nc4ncnc5ccccc45)ccc32)cc1 [GW272142] | 0%
Nc1ncnc2c1ncn2-c1cccc2ccccc12 [SKF-97184] | 5%

Structure (SMILES) | %Inh
O=C(NCCNc1ccnc(Nc2ccc(F)cc2)n1)Nc1ccc2c(c1)OCO2 [GSK1379882] | 16%
O=C(Nc1n[nH]c2cc(-c3ccccc3F)ccc12)C1CC1 [SB-733371] | 0%
COc1ccc(-c2coc3ccc(-c4nnc(SCc5cccc(C#N)c5)o4)cc23)cc1 | 0%
Cc1nc(N(C)[C@H]2CN(C(=O)CC#N)CC[C@H]2C)c2cc[nH]c2n1 | 8%
Cc1cccc(-c2nc(Nc3ccc4c(cnn4C)c3)c3ccccc3n2)n1 [GW876731] | 0%
Cl.NS(=O)(=O)c1cccc(Nc2cc(-c3ccc(F)cc3)n[nH]2)c1 [GW824645] | 0%
COc1ccc(-c2cc3c(C)nc(N)nc3n([C@H]3CC[C@H](OCCO)CC3)c2=O)cn1 | 0%
COc1ccc(-c2cc3c(C)nc(N)nc3n([C@H]3CC[C@H](O)CC3)c2=O)cn1 | 0%
CN(C)c1cc(-c2ccc3c(N)n[nH]c3c2)nc(N)n1 [GSK2219329] | 14%
O=C1NC(=O)C(c2ccccc2)=C1Nc1cccc(O)c1 [SB-390534] | 0%
Fc1cccc(CSc2nnc(-c3ccc4c(c3)CCO4)o2)c1 | 0%
COc1cc2ncn(-c3cc(OCCCc4ccccc4)c(C(N)=O)s3)c2cc1OC [GSK205189] | 0%
COc1cc(Nc2ccnc3ccc(C(F)(F)F)cc23)cc(OC)c1OC [GW577382] | 13%
COc1cccc(-n2cnc3c(N)ncnc32)c1 [SKF-97416] | 0%
COc1cccc(C2=C(Nc3cccc(C(=O)O)c3)C(=O)NC2=O)c1 [SB-390770] | 28%
Nc1nc(N)c2nc(-c3ccccc3)[nH]c2n1 [SKF-12778] | 0%
CCC(=O)c1c(-c2ccccc2)c2cc(Cl)ccc2c(=O)n1Cc1cc(S(C)(=O)=O)n(CC(F)F)n1 | 6%
CCS(=O)(=O)c1ccc(OC)c(Nc2ncc(-c3ccc(F)cc3)o2)c1.Cl [GW591947] | 18%
